Hit rate of the full screen: of about 310,000 compounds, about 1,200 (0.39%) were called active. The list is a sample of the results. Potency and affinity values are given separately. A number with no mark means an inactive call. No rule for the calls is given here.

In this assay the target is Large T antigen (Simian virus 40) (UniProt P03070). In words: TAg ATPase/helicase activity blockers – biochemical (AID 1903). The note with it: SV40 large T antigen ATPase/helicase inhibition assay; at 20 µM; active compounds read high.
Sequence of Large T antigen (Simian virus 40) (P03070 whole entry, looked up): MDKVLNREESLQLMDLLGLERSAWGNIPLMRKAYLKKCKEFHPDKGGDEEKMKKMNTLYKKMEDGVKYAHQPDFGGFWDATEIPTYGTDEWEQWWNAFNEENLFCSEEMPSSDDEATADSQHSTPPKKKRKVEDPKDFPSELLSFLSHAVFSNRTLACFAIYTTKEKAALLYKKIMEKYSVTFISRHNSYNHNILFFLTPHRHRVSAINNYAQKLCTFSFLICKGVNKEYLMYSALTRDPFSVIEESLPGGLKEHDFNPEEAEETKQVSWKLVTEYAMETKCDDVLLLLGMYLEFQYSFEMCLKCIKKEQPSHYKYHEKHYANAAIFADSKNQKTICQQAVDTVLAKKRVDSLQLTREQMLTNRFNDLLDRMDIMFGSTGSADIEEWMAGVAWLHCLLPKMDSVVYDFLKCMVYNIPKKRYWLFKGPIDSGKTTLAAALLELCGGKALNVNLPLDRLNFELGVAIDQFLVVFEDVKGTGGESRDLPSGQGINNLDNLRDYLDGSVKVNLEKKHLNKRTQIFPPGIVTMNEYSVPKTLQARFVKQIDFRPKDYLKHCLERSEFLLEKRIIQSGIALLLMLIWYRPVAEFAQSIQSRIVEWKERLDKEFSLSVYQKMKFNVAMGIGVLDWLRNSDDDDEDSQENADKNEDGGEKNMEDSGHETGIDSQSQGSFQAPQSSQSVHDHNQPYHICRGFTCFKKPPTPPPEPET
On to `Cc1ccn(CCC(=O)Nc2ccc(-c3ccno3)cc2)n1`, for which the inhibition was 10.3%.
`C=C(c1cccc2ccccc12)P(=O)(O)O`: the inhibition is 8.15%.
To `CCOC(=O)c1c(NC(=O)COC(=O)c2nc(Cl)ccc2Cl)sc(C(=O)N(C)C)c1C` belongs 3.76%.
To `Cc1ccc(NC(=O)c2ccc(COc3ccccc3)o2)nc1` belongs -5.11%; to `Cc1ccc(Nc2nc(-c3c(C)nc4ncccn34)cs2)cc1`, 17.2%.
To `CCN(CC)c1ccc(Nc2nc(-c3cccnc3)cs2)cc1` belongs 20.5%.
Take `Fc1ccc(Nc2nc(-c3cccnc3)cs2)cc1`: the inhibition is 6.02%.
For the molecule `Cc1nc2ncccn2c1-c1csc(Nc2ccccc2)n1`, the inhibition is 16.1%.
In the case of `O=S(=O)(c1cccs1)N1CCC2(CC1)OCCN2S(=O)(=O)c1ccccc1`, the inhibition is 11.8%.
On to `CN(Cc1c(C(=O)N/N=C/c2ccccc2)nnn1-c1nonc1N)c1ccccc1`, for which the inhibition was -1.98%.
Regarding `Cc1c(C(=O)N2CC(C)OC(C)C2)[nH]c2ccc(Br)cc12` (centres undefined), the inhibition is 0.93%.
Next, `CCOC(=O)C(NCc1ccc(OC)cc1)(NC(C)=O)C(F)(F)F` (centres undefined): 0.08%.
To `O=C1NC(=O)/C(=C\c2ccccc2OCc2ccc([N+](=O)[O-])cc2)N1` belongs 16%; to `O=Cc1ccccc1OCCOc1ccc([N+](=O)[O-])cc1`, 26.7%.
Consider `C=CCn1c(-c2cccc(Cl)c2)n[nH]c1=S`, for which the inhibition is 4.07%.
With `CCCCCC(=O)NNC(=S)NC(C)=O`, the inhibition is 7.61%.
To `CC(C)(C)C(=O)CN1CCN(S(=O)(=O)c2ccc(F)cc2)CC1` belongs 1.15%.
For `CCOc1ccc(C(=O)CN2CCN(S(=O)(=O)c3ccc(F)cc3)CC2)cc1`, the inhibition was 6.42%.
For `Cc1ccc(S(=O)(=O)N2CCN(Cc3cc(C(C)C)ccc3O)CC2)cc1`, the inhibition is -1.91%.
To `COc1cc(NC(=O)CN2CCN(S(=O)(=O)c3ccc(C(C)C)cc3)CC2)cc(OC)c1` belongs 4.71%.
To `Cc1ccc(C)c(NC(=O)CN(C)C(=O)c2cc3c(s2)CCCCC3)c1` belongs 17%; to `C=CCNC(=O)COCc1cc(-c2ccc3c(c2)OCO3)on1`, 7.76%.
As for `CN(C)C(=O)CSc1nnc(-c2ccc(S(=O)(=O)N3CCCC3)cc2)n1C`, the inhibition is -1.24%.
With `C/C(=N/OC(=O)CC(C)C)c1cc(-c2ccc(Cl)cc2)no1`, the inhibition is 4.31%.
As to `O=C(CCN1CCOCC1)N/N=C/c1cc([N+](=O)[O-])ccc1OC(F)F`, the inhibition was 5.27%.
To `Cc1ccccc1-c1nnn(CC(=O)N2CCN(C(=O)c3ccco3)CC2)n1` belongs 14.3%.
In the case of `CCCOc1ccc(C(=O)Nn2c(C)nc3ccccc3c2=O)cc1`, the inhibition is 1.86%.
To `Nc1ncc(Br)cc1N=Cc1ccccc1` belongs 9.46%; to `Nc1ncnc(N)c1N=Nc1ccccc1`, 8.05%; to `C=CCN(C(=O)c1ccccc1)c1ccc(OC)cc1`, -2.78%.
Take `O=C(c1ccco1)N1CCN(C(=O)c2cc(-c3ccc(F)cc3)no2)CC1`: the inhibition is 8.37%.
For `CC(C)CNC(=O)c1cc(-c2ccc3c(c2)OCO3)on1`, the inhibition is 4.96%.
Next, `COc1ccc2c(c1)S(=O)(=O)c1ccccc1N2`: 1.87%; `Cc1nc(SCC(=O)N2c3ccccc3Sc3ccccc32)n[nH]1`: 12.6%; `O=C(CSc1nnc(-c2ccccc2)n1-c1ccccc1)N1c2ccccc2Sc2ccccc21`: 4.91%.
To `O=C(O)CCc1ccc(S(=O)(=O)Nc2ccccc2C(=O)NCCc2ccccc2)cc1` belongs 6.21%.
For the molecule `CCOC(=O)C(CN1CCCC1)c1ccccc1` (centres undefined), the inhibition was 6.65%.
For the molecule `COc1cccc(/C=N/NC(=O)C(=O)N2CCCCCC2)c1O`, the inhibition was 28.6%.
Regarding `CCCc1cc(=O)[nH]c(N/N=C/C=C\c2ccccc2)n1`, the inhibition was 6.47%.
As for `O=C(N/N=C/c1c[nH]c2ccccc12)c1cccc(O)c1`, the inhibition is 16%.
Next, `Cc1cc(N/N=C/c2c[nH]c3ccccc23)c2ccccc2n1`: 5.53%.
Regarding `O=C(N/N=C\c1c[nH]c2ccccc12)c1ccc(O)cc1`, the inhibition was 18%.
For the molecule `Cc1cc(C)nc(N/N=C/c2c[nH]c3ccccc23)n1`, the inhibition was 33.8%.
To `Cc1cc(C)c(COCc2cc(/C=N/O)c(C)cc2C)cc1/C=N/O` belongs -0.28%; to `C=CCN1C(=O)C(Cc2ccccc2)SC1=Nc1ccc(C(=O)O)cc1` (centres undefined), 25.5%.
For the molecule `C/C(=N\NC(=O)c1ccc(N)cc1)C1CC1`, the inhibition is 9.62%.
Next, `CCN1CCN(C(=O)Cn2ncc3c([nH]c4ccc(C)cc43)c2=O)CC1`: 9.03%; `Cc1cccc(NC(=S)NCc2ccc3c(c2)cc(C)n3C)c1C`: 5.14%.
In the case of `Cc1ccnc(SCc2cc(=O)c(OC(=O)c3ccc(S(=O)(=O)N4CCCC4)cc3)co2)n1`, the inhibition is 48.9%.
To `Cc1cc(C)nc(SCc2cc(=O)c(OC(=O)c3ccc(S(=O)(=O)N(C)C)cc3)co2)n1` belongs 22.4%; to `Cc1ccnc(SCc2cc(=O)c(OC(=O)c3ccc(S(=O)(=O)N(C)C)cc3)co2)n1`, 15.9%.
Take `Cc1cc(C)nc(SCc2cc(=O)c(OC(=O)c3ccc(Cl)c([N+](=O)[O-])c3)co2)n1`: the inhibition was 9.56%.
Next, `Cc1ccc(NC(=O)CN(C)C(=O)C2COc3ccccc3O2)cc1` (centres undefined): 6.98%; `Cc1ccc(S(=O)(=O)NC2=NCN(CC(=O)O)CN2)cc1`: 7.75%.
Next, `CC(=O)n1cc([C@H]2C=C(C(=O)N3CCN(Cc4ccc5c(c4)OCO5)CC3)O[C@@H](OCCCCO)C2)c2ccccc21`: 21.8%.
Consider `CCOc1ccc(CNS(=O)(=O)c2ccc3c(c2)CC(=O)N3C)cc1`, for which the inhibition is 11.9%.
To `CCOc1ccc(Oc2nc(Nc3ccc(C)cc3)nc(N(C)C)n2)nn1` belongs -0.33%; to `COc1ccc(-n2ncc3c(=O)n(CC(=O)Nc4ccc(S(=O)(=O)N5CCOCC5)cc4)cnc32)cc1`, 5.14%.
Next, `COC(=O)C(N)Cc1ccc(O)c(O)c1` (centres undefined): 20.9%; `COC(=O)[C@@H](N)Cc1ccc(O)c(O)c1`: 10%.
As to `COC(=O)c1ccc(NC(=O)COc2cccc3c2OC(C)(C)C3)cc1`, the inhibition was -1.91%.
As for `CC(=O)Nc1sc(N/N=C\c2cccc(Cl)c2)nc1-c1cccs1`, the inhibition was 18.8%.
To `CC(=O)Nc1sc(N/N=C\c2ccccc2Cl)nc1-c1cccs1` belongs 34.5%.
To `COc1cc(/C=N\Nc2nc(-c3ccc(C)cc3)c(NC(C)=O)s2)ccc1O` belongs 35.9%; to `CCOc1cc(/C=N\Nc2nc(-c3ccc(C)cc3)c(NC(C)=O)s2)ccc1O`, 26.6%; to `CC(=O)Nc1sc(N/N=C\c2ccccc2)nc1-c1cccs1`, 21%.
Next, `CC(=O)Nc1sc(N/N=C\c2ccccc2F)nc1-c1cccs1`: 9.59%; `OCCN(CCO)c1ccc(C(c2ccc(Cl)cc2)c2ccc(N(CCO)CCO)cc2Cl)c(Cl)c1`: 2.12%; `COC(=O)c1c(-c2ccccc2)noc1-c1ccccc1`: 8.1%.
On to `O=C(c1cccc(S(=O)(=O)N2CCOCC2)c1)N1CCCCCC1`, for which the inhibition was 0.39%.
To `Cc1ccc(NC(=O)CN2CCc3cc4c(cc3C2C)OCCCO4)cc1` (centres undefined) belongs 8.62%.
For the molecule `CN1C(C(=O)Nc2ccc(OC(F)(F)F)cc2)=CC(c2ccco2)=NS1(=O)=O`, the inhibition is 8.59%.
Consider `COC(=O)c1sc2cc([N+](=O)[O-])cc(SCC(C)C)c2c1N`, for which the inhibition is 10.4%.
With `COc1cc(Cl)cc(C#N)c1OCC(=O)O`, the inhibition was -0.11%.
In the case of `Cc1c(N=NC2=C(O)CCCC2=O)c(=O)n(-c2ccccc2)n1C`, the inhibition is -2.74%.
Take `Cc1c(N=Nc2ccc(O)cc2)c(=O)n(-c2ccccc2)n1C`: the inhibition is 28%.
Turning to `CC1=CC(=Nc2c(C)n(C)n(-c3ccccc3)c2=O)C=C(C)C1=O`, the inhibition was 2.58%.
Next, `Cc1c(N=NC2=C(O)CC(C)(C)CC2=O)c(=O)n(-c2ccccc2)n1C`: 4.32%; `Cc1c(NCc2ccccc2O)c(=O)n(-c2ccccc2)n1C`: 29%.
In the case of `Cc1[nH]c2ccccc2c1N=Nc1c(C)n(C)n(-c2ccccc2)c1=O`, the inhibition is 6.57%.
Next, `CCC(C)C1=CC(=Nc2c(C)n(C)n(-c3ccccc3)c2=O)C=C(C(C)CC)C1=O` (centres undefined): 4.02%.
To `CC(=O)/C(N=Nc1c(C)n(C)n(-c2ccccc2)c1=O)=C(\C)O` belongs 1.99%.
Regarding `CCNC(=O)c1c(NC(=O)C2COc3ccccc3O2)sc2c1CCCC2` (centres undefined), the inhibition was -3.17%.
Consider `COc1ccc(/C=N/NC(=O)CNc2c(Br)cc(C)cc2Br)c(C(=O)O)c1OC`, for which the inhibition was -1.95%.
Next, `Cc1nc(-c2nc(-c3c(C(=O)NNC(=O)Nc4cccc(Cl)c4)noc3C)cs2)cs1`: 8.51%.
Next, `Cc1ccc(C(=O)OCC(=O)N2CC(C)CC(C)C2)cc1S(=O)(=O)N1CCOCC1` (centres undefined): -0.25%; `COc1ccc(N(C(C)C(=O)Nc2ccc(S(=O)(=O)N3CCOCC3)cc2)S(C)(=O)=O)cc1` (centres undefined): 22.9%; `Cc1ccc(S(=O)(=O)NNC(=O)Nc2ccc([N+](=O)[O-])cc2)c(C)c1`: 7.86%.
Next, `NC(=O)COC(=O)CNC(=O)c1sc2ccccc2c1Cl`: 4.69%; `c1ccc2cc(OCCOCCOc3ccc4ccccc4c3)ccc2c1`: 5.7%; `CC1=NN(c2cccc(F)c2)C(=O)/C1=C/c1ccc(N(C)C)cc1`: 8.44%.
On to `CCN(CC)c1ccc(/C=C2/C(=O)ON=C2C)cc1`, for which the inhibition is 29.4%.
Next, `Cc1oc2ccccc2c1CC(=O)NCCCN(C)C`: -4.93%.
Next, `Cc1cc(C)n(C(=O)CNC(=O)c2ccccc2F)n1`: 9.87%.

Broadly, the inhibition is the change of the read-out against control, counted positive when it falls.

For the origin of these results see PubChem BioAssay AID1903 (Southern Research Specialized Biocontainment Screening …, 2009).
